Results as given in PubChem BioAssay.
Inconclusive results are not listed. Calls of active or inactive are those of the source. Rule as the data show it, unless noted: active = percent of DMSO control GFP below about 86%; inactive = the rest, inconclusive results apart.

Legend:
[1] = yeast TOR pathway RPL19A-GFP modulators, primary screen, cell-based, S. cerevisiae, multiplex flow cytometry (AID 1862);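 also: lower values mimic rapamycin by blocking the RPL19A rise seen in DMSO cells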; settings: S. cerevisiae RPL19A-GFP strain, flow cytometry fluorescence, 3 h; at 10 µM; stronger effect = lower value
[2] = modulators of MEP2-GFP levels in yeast, primary screen, S. cerevisiae, multiplex flow cytometry (AID 1867;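 active = GFP response, as percent of the DMSO control, above the screen-wide mean plus 3 SD, about 139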;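 also: median GFP channel fluorescence of barcode-gated MEP2-GFP cells measured by flow cytometry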); settings: S. cerevisiae MEP2-GFP strain, 3 h, at 10 µM, stronger effect = higher value, 100% means same as DMSO wells
[3] = modulators of CIT2-GFP expression in yeast, primary screen, S. cerevisiae, GFP fusion, multiplex flow cytometry (AID 1870;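 active = percent response above a set limit, the screen-wide mean plus 3 SD, cut at about 130% in these data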;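 also: barcoded CIT2-GFP strain pooled with four other GFP strains with rapamycin as positive control; median GFP fluorescence per well over plate mean of DMSO wells so 100% = DMSO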); settings: 3 h, at 10 µM, stronger effect = higher value
[4] = modulators of LAP4-GFP expression in yeast, primary screen, S. cerevisiae, multiplex flow cytometry (AID 1873;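 active = GFP signal, as percent of the solvent control, above the screen mean plus 3 SD, about 149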); settings: 3 h, at 10 µM, stronger effect = higher value
[5] = modulators of AGP1-GFP expression in yeast TOR pathway, primary screen, cell-based, multiplex flow cytometry, S. cerevisiae (AID 1887;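 active = GFP signal above the screen-wide mean plus 3 SD, that is over about 124.5% of the solvent control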;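 also: AGP1-GFP fusion strain of S. cerevisiae within a five-strain barcoded multiplex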); settings: 3 h, at 10 µM, stronger effect = higher value
[6] = inhibitors of CD8+ T cell-vesicle binding, pilot screen, LFA-1/ICAM-1 modulator project, MLPCN validation set, flow cytometry (AID 2523;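 active = response below a set limit, under 55% cells CD8-positive and vesicle-bound, and CD8 cells' 90th-percentile brightness under 279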;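 as to vesicle binding response: mean PE anti-B7-1 fluorescence of CD8+ cells relative to row control; 100% = QL9-loaded vesicles with DMSO vehicle in the same plate row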); settings: 2C mouse CD8+ T cells, at 7 µM, stronger effect = lower value; double positive events: measured here: CD8+/vesicle+ event percentage
[7] = biological target: Integrin beta-1 (Homo sapiens) + Integrin alpha-4 (Homo sapiens) (UniProt P13612+P05556); test: inhibition of HUTS-21 binding to VLA-4, pilot screen, VLA-4 allosteric modulator project, U937 cells, HUTS-21 mAb, flow cytometry, validation set (AID 2674;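 active = inhibition above 50%, about 3 SD of the validation set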;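 also: antibody binding induced by the VLA-4 ligand LDV present at three times its Kd; 0% = LDV ligand with antibody and no compound and 100% = antibody without LDV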); settings: HUTS-21 LIBS mAb binding, at 6.7 µM, stronger effect = higher value, binding induced by LDV ligand
[8] = superoxide lowering in aged yeast cells, pilot screen, validation compound set (AID 2706;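 active = superoxide response below 65% of plate, a cut near 3 SD across the whole screen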;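 also: yeast exposed to compound for one week at 30 degrees C before staining; 100% = mean of all compound wells on the same plate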); settings: S. cerevisiae aging, superoxide DHE fluorescence; at 10 µM; stronger effect = lower value
[9] = biological target: Beta-adrenergic receptor kinase 1 (Homo sapiens) (UniProt P25098); test: GRK2 binders displacing RNA aptamer, biochemical, validation, human GRK2, bead flow cytometry (AID 488806;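 active = aptamer binding inhibition above 30%, about 3 SD of noise from non-fluorescent compounds; inactive = inhibition at or below 30%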); settings: bead-bound GRK2, FAM-aptamer displacement, at 10 µM, stronger effect = higher value
[10] = biological target: Beta-2 adrenergic receptor (Homo sapiens) (UniProt P07550); test: beta2AR agonists driving receptor internalization, pilot screen, cell-based, FAP fluorogen, flow cytometry, validation set (AID 504459;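 active = percent response above 42, roughly 3 SD of non-fluorescent test compounds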;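 also: agonist-driven loss of surface beta2AR via internalization measured by FAP dye flow cytometry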); settings: Am2.2-beta2AR cells, FAP surface receptor flow cytometry; at 10 µM; stronger effect = higher value
[11] = biological target: AP-2 complex subunit beta (Homo sapiens) (UniProt P63010); test: inhibitors of arrestin peptide binding to AP2, pilot screen, biochemical, validation set, GST-AP2 beads, flow cytometry (AID 504541;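 active = inhibition above 54%, about 3 SD of non-fluorescent compounds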;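 also: AP2 carries R879A mutation and is captured from E. coli lysate; bead-bound FITC arrestin peptide fluorescence measuring arrestin peptide binding to AP2; 0% = DMSO wells and 100% = excess unlabeled arrestin peptide control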); settings: FITC arrestin peptide, at 10 µM, stronger effect = higher value, AP2 beta2 appendage fragment, R879A mutant
[12] = yeast V-ATPase proton transport modulators, S. cerevisiae, pHLuorin, HTS validation (AID 504600; in the data active = response above about 15%;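 also: plate controls were DMSO for no effect and reference compound for full effect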); settings: S. cerevisiae pHLuorin cytosolic pH, at 10 µM, stronger effect = higher value
[13] = test system: anti-desmoglein-3 scFv antibody binding to human DSG3; test: inhibitors of anti-DSG3 scFv binding to DSG3, pilot screen, biochemical, validation compound set, bead-based, flow cytometry (AID 588368;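 active = binding below the plate cutoff, the plate median minus 3 SD, with a reading above zero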;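 also: signal is the median channel fluorescence of bead-bound GFP antibody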); settings: Protein G beads, DSG3-Fc, scFv-GFP binding, at 10 µM, stronger effect = lower value
[14] = inhibitors of fungal efflux pumps CDR1, CDR2, MDR1, pilot screen, validation compound set, multiplex, phenotypic (AID 588506;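 active = efflux inhibition above 0.42, the validation set average plus 4 SD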;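 also: Nile Red retained in cells so higher fluorescence means more efflux inhibition; 0 = negative control wells and 1 = enniatin B 25 µM full block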); settings: S. cerevisiae pump-expressing triplex, Nile Red efflux flow cytometry; at 10 µM; stronger effect = higher value; the pumps come from Candida albicans
[15] = biological target: ATP-binding cassette sub-family B member 6 (Homo sapiens) (UniProt Q9NP58); test: ABCB6 transporter inhibitors, pilot screen, K562-ABCB6 cells, flow cytometry, validation set (AID 588550;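 active = inhibition above the screen-wide mean plus 3 SD, about 51%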;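 also: 0% = DMSO wells and 100% = benzethonium chloride 70 µM positive control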); settings: K562-ABCB6 porphyrin accumulation, 1 h, at 10 µM, stronger effect = higher value
[16] = promoters of myeloid differentiation in arrested cells, primary screen, cell-based, GFP/MAC1 double positive, flow cytometry, validation set (AID 588685;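 active = differentiation response of at least 50%, scaled between solvent and reference control, from cells with both markers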;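 also: compound exposure lasts four days before antibody staining and flow analysis; 0% = DMSO wells and 100% = 5 µM fulvestrant positive control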); settings: ER-HoxA9 marrow cells, stronger effect = higher value, normalized: vehicle 0, fulvestrant 100

Sequence of AP-2 complex subunit beta (Homo sapiens) (P63010 whole entry, looked up, the tested form may be a part, one chain of several): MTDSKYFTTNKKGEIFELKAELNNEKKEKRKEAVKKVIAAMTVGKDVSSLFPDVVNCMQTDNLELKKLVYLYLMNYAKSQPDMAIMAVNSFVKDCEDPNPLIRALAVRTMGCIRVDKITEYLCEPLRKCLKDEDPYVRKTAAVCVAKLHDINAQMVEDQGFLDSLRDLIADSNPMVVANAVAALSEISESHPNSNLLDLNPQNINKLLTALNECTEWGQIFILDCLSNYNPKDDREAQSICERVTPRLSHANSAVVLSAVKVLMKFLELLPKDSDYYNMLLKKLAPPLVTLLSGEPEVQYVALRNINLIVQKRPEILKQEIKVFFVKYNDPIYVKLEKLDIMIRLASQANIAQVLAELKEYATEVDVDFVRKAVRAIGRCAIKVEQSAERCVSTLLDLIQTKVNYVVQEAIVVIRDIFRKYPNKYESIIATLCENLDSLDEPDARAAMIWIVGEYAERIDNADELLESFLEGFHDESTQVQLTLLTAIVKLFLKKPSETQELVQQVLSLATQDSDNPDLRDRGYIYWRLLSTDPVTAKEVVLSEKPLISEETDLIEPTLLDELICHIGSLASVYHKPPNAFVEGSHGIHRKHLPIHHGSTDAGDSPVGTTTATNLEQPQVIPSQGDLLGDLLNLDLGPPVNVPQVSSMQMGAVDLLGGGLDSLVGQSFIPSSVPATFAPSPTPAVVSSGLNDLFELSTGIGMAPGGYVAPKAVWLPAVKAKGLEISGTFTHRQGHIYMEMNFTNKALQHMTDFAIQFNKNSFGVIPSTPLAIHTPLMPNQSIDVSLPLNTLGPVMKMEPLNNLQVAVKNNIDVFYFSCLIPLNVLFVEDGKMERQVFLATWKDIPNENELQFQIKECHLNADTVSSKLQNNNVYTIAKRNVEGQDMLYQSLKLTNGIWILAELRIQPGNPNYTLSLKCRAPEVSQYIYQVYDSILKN
Sequence of Beta-2 adrenergic receptor (Homo sapiens) (P07550 whole entry, looked up): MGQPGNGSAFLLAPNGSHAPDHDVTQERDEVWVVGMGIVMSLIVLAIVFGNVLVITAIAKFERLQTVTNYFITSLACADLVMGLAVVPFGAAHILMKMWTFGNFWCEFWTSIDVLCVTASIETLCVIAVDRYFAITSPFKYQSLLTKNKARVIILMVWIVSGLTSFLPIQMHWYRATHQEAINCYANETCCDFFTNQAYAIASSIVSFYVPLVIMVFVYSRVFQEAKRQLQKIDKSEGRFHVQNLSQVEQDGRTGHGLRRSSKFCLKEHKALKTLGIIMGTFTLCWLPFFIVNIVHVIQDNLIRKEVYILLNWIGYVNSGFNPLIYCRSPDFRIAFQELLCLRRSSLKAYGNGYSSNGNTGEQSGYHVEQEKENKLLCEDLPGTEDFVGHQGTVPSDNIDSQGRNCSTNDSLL
Sequence of Integrin beta-1 (Homo sapiens) + Integrin alpha-4 (Homo sapiens) (P05556 whole entry, looked up): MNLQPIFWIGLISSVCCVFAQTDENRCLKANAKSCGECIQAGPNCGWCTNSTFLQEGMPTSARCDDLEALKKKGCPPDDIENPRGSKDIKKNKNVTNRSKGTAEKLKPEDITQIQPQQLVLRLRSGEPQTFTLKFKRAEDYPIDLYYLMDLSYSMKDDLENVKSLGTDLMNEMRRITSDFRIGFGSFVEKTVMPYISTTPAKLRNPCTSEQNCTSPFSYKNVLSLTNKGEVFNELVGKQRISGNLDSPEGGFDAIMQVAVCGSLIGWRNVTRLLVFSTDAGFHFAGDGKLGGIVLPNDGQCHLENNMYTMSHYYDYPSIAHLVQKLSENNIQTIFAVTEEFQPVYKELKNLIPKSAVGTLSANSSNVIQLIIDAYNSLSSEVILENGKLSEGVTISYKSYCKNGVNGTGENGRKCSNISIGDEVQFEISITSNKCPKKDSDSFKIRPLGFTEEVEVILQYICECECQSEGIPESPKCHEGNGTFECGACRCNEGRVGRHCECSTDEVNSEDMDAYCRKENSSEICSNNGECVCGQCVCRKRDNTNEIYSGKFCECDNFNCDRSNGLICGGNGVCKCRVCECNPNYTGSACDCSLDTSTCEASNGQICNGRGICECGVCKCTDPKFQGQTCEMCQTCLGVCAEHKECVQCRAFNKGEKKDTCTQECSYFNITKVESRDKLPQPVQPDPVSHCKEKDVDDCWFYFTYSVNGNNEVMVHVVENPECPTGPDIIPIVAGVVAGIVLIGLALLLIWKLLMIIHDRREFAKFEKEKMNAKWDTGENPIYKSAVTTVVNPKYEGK
Sequence of Integrin beta-1 (Homo sapiens) + Integrin alpha-4 (Homo sapiens) (P13612 whole entry, looked up): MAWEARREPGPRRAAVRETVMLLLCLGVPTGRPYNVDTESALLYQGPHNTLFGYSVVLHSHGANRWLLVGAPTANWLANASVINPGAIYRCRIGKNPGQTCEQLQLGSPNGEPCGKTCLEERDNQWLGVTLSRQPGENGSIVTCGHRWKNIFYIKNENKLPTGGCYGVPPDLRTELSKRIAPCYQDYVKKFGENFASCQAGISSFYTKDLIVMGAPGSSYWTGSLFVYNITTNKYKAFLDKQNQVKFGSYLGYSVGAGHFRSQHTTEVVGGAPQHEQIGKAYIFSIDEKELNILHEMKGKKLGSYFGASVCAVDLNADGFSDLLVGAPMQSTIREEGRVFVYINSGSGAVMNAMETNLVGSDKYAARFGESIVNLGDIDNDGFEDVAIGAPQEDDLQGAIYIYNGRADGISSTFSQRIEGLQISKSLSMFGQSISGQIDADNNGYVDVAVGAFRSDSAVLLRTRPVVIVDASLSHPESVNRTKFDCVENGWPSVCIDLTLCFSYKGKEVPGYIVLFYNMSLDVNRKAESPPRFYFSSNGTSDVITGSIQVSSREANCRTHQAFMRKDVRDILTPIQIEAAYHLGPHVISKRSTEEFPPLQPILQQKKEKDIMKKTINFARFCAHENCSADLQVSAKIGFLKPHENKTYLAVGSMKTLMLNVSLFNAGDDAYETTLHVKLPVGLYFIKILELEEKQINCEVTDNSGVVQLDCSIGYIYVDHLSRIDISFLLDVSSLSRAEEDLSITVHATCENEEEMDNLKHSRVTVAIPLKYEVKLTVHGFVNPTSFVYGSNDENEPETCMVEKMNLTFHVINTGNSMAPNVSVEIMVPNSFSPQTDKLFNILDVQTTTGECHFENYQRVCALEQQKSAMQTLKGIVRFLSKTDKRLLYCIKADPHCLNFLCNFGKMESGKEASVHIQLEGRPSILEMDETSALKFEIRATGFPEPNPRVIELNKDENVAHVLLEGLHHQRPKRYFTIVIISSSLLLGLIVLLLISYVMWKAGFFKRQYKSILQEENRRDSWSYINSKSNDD
Sequence of ATP-binding cassette sub-family B member 6 (Homo sapiens) (Q9NP58 whole entry, looked up): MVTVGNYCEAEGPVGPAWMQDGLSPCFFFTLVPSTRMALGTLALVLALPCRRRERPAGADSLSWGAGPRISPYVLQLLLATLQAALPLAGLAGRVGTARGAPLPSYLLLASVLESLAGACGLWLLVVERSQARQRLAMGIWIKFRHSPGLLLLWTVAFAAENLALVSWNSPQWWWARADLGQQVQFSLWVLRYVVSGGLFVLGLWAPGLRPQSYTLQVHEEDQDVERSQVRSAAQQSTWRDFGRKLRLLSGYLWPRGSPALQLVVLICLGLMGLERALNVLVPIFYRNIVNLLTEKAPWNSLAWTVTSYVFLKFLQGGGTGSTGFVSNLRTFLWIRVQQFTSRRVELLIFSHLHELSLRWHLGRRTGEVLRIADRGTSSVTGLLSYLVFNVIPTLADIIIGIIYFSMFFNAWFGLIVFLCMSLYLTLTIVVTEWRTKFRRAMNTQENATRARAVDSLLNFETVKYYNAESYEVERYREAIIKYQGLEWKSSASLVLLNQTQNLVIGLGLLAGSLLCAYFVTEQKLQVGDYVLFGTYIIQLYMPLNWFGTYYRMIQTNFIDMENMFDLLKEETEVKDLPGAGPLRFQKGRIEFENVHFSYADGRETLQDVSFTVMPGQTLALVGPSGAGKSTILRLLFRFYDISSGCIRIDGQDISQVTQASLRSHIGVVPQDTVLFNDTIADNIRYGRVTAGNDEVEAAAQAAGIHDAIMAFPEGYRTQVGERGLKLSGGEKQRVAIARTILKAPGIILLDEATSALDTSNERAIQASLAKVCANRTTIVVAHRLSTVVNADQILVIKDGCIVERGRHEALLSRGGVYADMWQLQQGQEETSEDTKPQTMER
Sequence of Beta-adrenergic receptor kinase 1 (Homo sapiens) (P25098 whole entry, looked up): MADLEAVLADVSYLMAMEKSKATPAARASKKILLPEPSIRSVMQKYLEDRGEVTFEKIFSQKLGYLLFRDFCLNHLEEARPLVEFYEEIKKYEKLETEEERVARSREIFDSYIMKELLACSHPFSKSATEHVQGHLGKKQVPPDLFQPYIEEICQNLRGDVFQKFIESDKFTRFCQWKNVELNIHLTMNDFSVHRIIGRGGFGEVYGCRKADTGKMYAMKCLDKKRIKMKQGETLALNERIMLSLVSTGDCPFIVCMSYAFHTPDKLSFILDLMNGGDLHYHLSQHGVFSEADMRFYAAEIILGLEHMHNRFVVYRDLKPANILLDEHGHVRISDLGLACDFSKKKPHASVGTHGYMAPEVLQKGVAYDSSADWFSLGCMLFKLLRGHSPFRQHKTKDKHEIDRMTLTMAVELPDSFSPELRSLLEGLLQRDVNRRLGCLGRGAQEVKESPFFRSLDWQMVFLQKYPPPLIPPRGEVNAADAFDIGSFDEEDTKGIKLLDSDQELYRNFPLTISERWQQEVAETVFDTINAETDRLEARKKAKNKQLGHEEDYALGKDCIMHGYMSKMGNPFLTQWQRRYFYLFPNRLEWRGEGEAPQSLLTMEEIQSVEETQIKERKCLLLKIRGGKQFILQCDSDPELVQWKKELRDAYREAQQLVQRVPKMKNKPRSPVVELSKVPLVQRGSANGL

Row | SMILES | percent of DMSO control GFP [1] | GFP response vs DMSO [2] | percent response of DMSO control [3] | GFP response vs DMSO [4] | GFP response, % of DMSO [5] | double positive events [6] [%] | vesicle binding response [6] | inhibition [7] | superoxide response (% of plate) [8] | aptamer binding inhibition [9] | response [10] | inhibition [11] | response [12] | binding (% of control) [13] | efflux inhibition (fraction of control) [14] | inhibition [15] | differentiation response [16]
1 | CSc1ccc(CN2CCN(CCC(C)C)C(CCO)C2)cc1 (stereo not drawn) | 101% (inactive) | 106% (inactive) | 109% (inactive) | 117% (inactive) | 131% (active) | 61.2 | 199% (inactive) | 4.84% (inactive) | 91.4% (inactive) | -1% (inactive) | -11.6% (inactive) | -9.19% (inactive) | 2.63% (inactive) | 102% (inactive) | -0.09 (inactive) | 0% (inactive) | -5.97% (inactive)
2 | COc1cc(-c2cccs2)cc(=O)c2c(C)oc(C)c12 | 97.6% (inactive) | 105% (inactive) | 84.4% (inactive) | 142% (inactive) | 93.2% (inactive) | 62.6 | 235% (inactive) | -160% (inactive) | 96.1% (inactive) | -1% (inactive) | 54% (active) | 54.7% (active) | -7.46% (inactive) | 105% (inactive) | 0.26 (inactive) | 2% (inactive) | 4% (inactive)
3 | O=c1c2[nH]c3ccccc3c2ncn1CCC1=CCCCC1 | 91.7% (inactive) | 127% (inactive) | 103% (inactive) | 82% (inactive) | 89.6% (inactive) | 62.1 | 149% (inactive) | 14.2% (inactive) | 95.4% (inactive) | -3% (inactive) | -1.85% (inactive) | -5.27% (inactive) | 0.28% (inactive) | 101% (inactive) | 0.01 (inactive) | 13% (inactive) | 1.64% (inactive)
4 | Fc1ccc(C(c2ccc(F)cc2)N2CCN(C/C=C/c3ccccc3)CC2)cc1 | 94.6% (inactive) | 131% (inactive) | 104% (inactive) | 80.9% (inactive) | 97% (inactive) | 56.3 | 215% (inactive) | -1.3% (inactive) | 108% (inactive) | 4% (inactive) | 6.79% (inactive) | 2.83% (inactive) | -0.13% (inactive) | 110% (inactive) | -0.02 (inactive) | 1% (inactive) | 4.09% (inactive)
5 | Nc1ccc(S(=O)(=O)NC(=O)c2ccccc2)cc1 | 100% (inactive) | 103% (inactive) | 96.6% (inactive) | 99.9% (inactive) | 100% (inactive) | 57.6 | 30.6% (inactive) | -6.68% (inactive) | 110% (inactive) | 1% (inactive) | -5.78% (inactive) | -15.4% (inactive) | 5.4% (inactive) | 99.3% (inactive) | -0.07 (inactive) | 11% (inactive) | 1.22% (inactive)
6 | COc1ccccc1C(O)c1nccn1C (stereo not drawn) | 92% (inactive) | 127% (inactive) | 106% (inactive) | 79.8% (inactive) | 93.1% (inactive) | 76.2 | 282% (inactive) | 17.1% (inactive) | 81.3% (inactive) | 4% (inactive) | -3.43% (inactive) | 0.35% (inactive) | 24.9% (active) | 104% (inactive) | -0.35 (inactive) | 11% (inactive) | -7.37% (inactive)
7 | Cc1ccc(O)c(CCc2ccccc2)n1 | 100% (inactive) | 109% (inactive) | 94.2% (inactive) | 90.7% (inactive) | 98.3% (inactive) | 61.6 | 222% (inactive) | -4.6% (inactive) | 106% (inactive) | 2% (inactive) | -1.92% (inactive) | 3.07% (inactive) | 0.6% (inactive) | 98.4% (inactive) | -0.04 (inactive) | 19% (inactive) | 6.11% (inactive)
8 | CC1CCN(CCOCCOc2ccccc2Br)CC1 | 102% (inactive) | 103% (inactive) | 93.1% (inactive) | 86.8% (inactive) | 97.2% (inactive) | 54.8 | 167% (inactive) | 8.88% (inactive) | 95.8% (inactive) | 0% (inactive) | -4.72% (inactive) | -6.16% (inactive) | -0.14% (inactive) | 95.6% (inactive) | -0.17 (inactive) | -4% (inactive) | 15.9% (inactive)
9 | CCC(=O)Nc1ccc(C(=O)N2CCN(C(=O)c3ccco3)CC2)cc1 | 101% (inactive) | 109% (inactive) | 104% (inactive) | 101% (inactive) | 99.7% (inactive) | 64.9 | 202% (inactive) | 4.73% (inactive) | 101% (inactive) | 0% (inactive) | -11.7% (inactive) | 0.87% (inactive) | -1.11% (inactive) | 95.5% (inactive) | -0.23 (inactive) | 0% (inactive) | 7.09% (inactive)
